For 92 molecules, inhibition results are on record in PubChem BioAssay AID504329 (Southern Research Specialized Biocontainment Screening …, 2011).

Usually inhibition stands for the change of the read-out against control, counted positive when it falls.

Out of some 340,000 compounds screened, about 1,000 (0.29%) were called active. Cut-off read from the data, not from the text of the source: inconclusive = inhibition above about 27% without an active follow-up result; inactive = below that. The list is a sample of the results. Potency and affinity values are given separately.

A short description of the assay: NS1A inhibition, H1N1 influenza, cell based functional assay (AID 504329). The conditions noted are these: percent inhibition, at 12.5 µM, active compounds read high.
For the molecule `O=C(CSc1ccc(-c2ccccn2)nn1)NCc1ccccc1`, the inhibition is 1.11% (inactive).

On to `Cc1ccc(CNC(=O)CSc2ccc(-c3ccccn3)nn2)cc1`, for which the inhibition is 14.6% (inactive).

`COc1cccc(CNC(=O)CSc2ccc(-c3cccs3)nn2)c1`: the inhibition is 5.92% (inactive).

As to `COc1cccc(CNC(=O)CSc2ccc(-c3ccco3)nn2)c1`, the inhibition is -0.85% (inactive).

`O=C(O)C1CCCCC1C(=O)Nc1ccc(S(=O)(=O)N2CCCCC2)cc1` (configuration not stated): the inhibition is 4.7% (inactive).

With `CCCC(C)C1(CC)C(=O)NC(=O)N=C1N` (configuration not stated), the inhibition is -9.22% (inactive).

Turning to `O=C(NCc1cccnc1)c1ccccc1NS(=O)(=O)c1ccccc1`, the inhibition was -3.37% (inactive).

With `CCOC(=O)C1CCCN(c2c(N3CCN(c4ccccn4)CC3)c(=O)c2=O)C1` (configuration not stated), the inhibition is 6.61% (inactive).

Turning to `CCCCCOc1ccc(C(=O)NCCC(=O)NCCCC(=O)OCC)cc1`, the inhibition was -5.18% (inactive).

As for `CC1(C)CC(=O)C2=C(C1)Nc1ccccc1NC2c1ccc(F)c(F)c1` (configuration not stated), the inhibition was -6.87% (inactive).

On to `O=C(O)Cc1cn(Cc2ccc(F)cc2)c2ccccc12`, for which the inhibition is 5.18% (inactive).

Regarding `Cc1[nH][nH]c(=O)c1C(c1c(C)[nH][nH]c1=O)c1cn(Cc2ccc(Cl)c(Cl)c2)c2ccccc12`, the inhibition is 17.4% (inactive).

For `COc1ccc(CNc2nc3ccccc3n2CCN2CCCCC2)cc1`, the inhibition was 8.37% (inactive).

For `CCN(CC)c1ccc(CNc2nc3ccccc3n2CCN2CCOCC2)cc1`, the inhibition was 5.53% (inactive).

`CC(C)C[C@@H](CNCC(=O)[C@H](CC(C)C)NC(=O)c1[nH]cnc1C(=O)N[C@H](CN)CC(C)C)NC(=O)c1nc[nH]c1C(=O)N[C@@H](Cc1ccccc1)C(=O)O`: the inhibition is -21.2% (inactive).

For `COC(=O)c1scc(C)c1NC(=O)c1ccccc1F`, the inhibition was -2.27% (inactive).

Consider `COc1cccc(OC)c1C(=O)Nc1nnc(-c2ccc(F)cc2)s1`, for which the inhibition was -7.27% (inactive).

For the molecule `CCN(CC)c1ccc(/C=N/N(c2ccccc2)c2ccccc2)c(O)c1`, the inhibition was -0.39% (inactive).

For `CCN(CC)c1ccc2nc3ccccc3[n+](CC)c2c1`, the inhibition was 25.1% (inactive).

For the molecule `N#Cc1nc(COc2cccc(Cl)c2)oc1N1CCN(c2ccccc2)CC1`, the inhibition is -10.8% (inactive).

For `O=C1C(c2c(O)[nH]c3ccccc23)=Nc2ccccc21`, the inhibition was 4.56% (inactive).

On to `CC(=O)Nc1c(O)c2ccccc2[nH]c1=O`, for which the inhibition is -0.37% (inactive).

As for `COc1ccc(CCNC(=O)c2ccc(CS(=O)(=O)Cc3cccc(C)c3)o2)cc1OC`, the inhibition was 1.57% (inactive).

With `O=C(CN1C(=O)c2ccccc2C1=O)Nc1cccc(Cl)c1`, the inhibition was -5.21% (inactive).

Turning to `Nc1ccc2cn[nH]c2c1`, the inhibition is 0.77% (inactive).

In the case of `Nc1ccc2nc(-c3cccc(-c4nc5ccc(N)cc5[nH]4)n3)[nH]c2c1`, the inhibition is 16.6% (inactive).

As to `O=C(OCCn1c(=S)sc2ccccc21)c1ccccc1`, the inhibition is -0.85% (inactive).

For `O=C(c1ccccc1)c1ccc(C(=O)N2CCOCC2)cc1`, the inhibition is 2.77% (inactive).

`O=C(CSc1nnc(-c2cccnc2)o1)Nc1ccccn1`: the inhibition was 19% (inactive).

For the molecule `CC(=O)Nc1ccc(NC(=O)CSc2nnc(-c3cccnc3)o2)cc1`, the inhibition was -1.5% (inactive).

On to `CCOC(=O)C1CCCN(c2c(NCCc3ccc(S(N)(=O)=O)cc3)c(=O)c2=O)C1` (configuration not stated), for which the inhibition is -1.2% (inactive).

Consider `Cc1ccc2c(CN(C)Cc3ccc(OC(F)F)cc3)cc(=O)oc2c1C`, for which the inhibition was -13.7% (inactive).

Turning to `CN(Cc1nccs1)C(=O)C1CCC(=O)N(Cc2ccccc2F)C1` (configuration not stated), the inhibition is -7.1% (inactive).

As for `COc1cccc(/C=C2\SC(=S)N(CCC(=O)N3CCCCC3)C2=O)c1`, the inhibition was -7.67% (inactive).

As for `COc1cccc(/C=C2\SC(=S)N(CCCC(=O)N3CCCCC3)C2=O)c1`, the inhibition is 13.4% (inactive).

Take `S=c1[nH]c(-c2ccccc2)cs1`: the inhibition is -8.02% (inactive).

As to `S=c1[nH]cnc2scc(-c3ccccc3)c12`, the inhibition was 2.25% (inactive).

Regarding `CCn1cc(C(=O)NCc2ccc(OC)cc2)c(=O)c2ccc(C)nc21`, the inhibition is -3.98% (inactive).

As to `O=C(NCCc1ccccc1)C(=O)NCC1CCCN1S(=O)(=O)c1ccccc1` (configuration not stated), the inhibition was -2.99% (inactive).

Consider `N#C/C(=C/C1=C(N2CCOCC2)C(=C/c2ccc(Cl)cc2)/CC1)C(=O)Nc1ccccc1F`, for which the inhibition is -12.3% (inactive).

Consider `CCN(CC)c1ccc(/C=C2\CCC(/C=C(/C#N)C(=O)Nc3ccccc3F)=C2N2CCOCC2)cc1`, for which the inhibition is -9.82% (inactive).

Take `CCN(CC)c1ccc(/C=C2\CCC(/C=C(\C#N)C(=O)Nc3ccccc3F)=C2N2CCOCC2)cc1`: the inhibition is -0.77% (inactive).

With `N#C/C(=C\C1=C(N2CCOCC2)C(=C\c2ccc(Cl)cc2)/CC1)C(=O)Nc1ccccc1F`, the inhibition is 8.68% (inactive).

Consider `CCOc1cccc(C2C(C(=O)c3ccc(C)o3)=C(O)C(=O)N2c2nnc(C)s2)c1` (configuration not stated), for which the inhibition is 3.08% (inactive).

As for `CC1(c2ccccc2)NC(=O)N(NC(=O)COC(=O)c2cc(Br)ccc2O)C1=O` (configuration not stated), the inhibition was -5.16% (inactive).

On to `O=C(NCCN1CCCCC1)c1ccc(Cl)nc1Cl`, for which the inhibition was -3.64% (inactive).

In the case of `Cc1ccc(S(=O)(=O)Nc2cc(Cl)c(O)cc2C)cc1`, the inhibition was 6.58% (inactive).

Turning to `Cc1ccc(S(=O)(=O)Nc2cccc3cccnc23)cc1`, the inhibition was -11% (inactive).

As to `Cc1ccc(S(=O)(=O)Nc2cccc3ncccc23)cc1`, the inhibition was -4.33% (inactive).

In the case of `Cc1ccc(S(=O)(=O)Nc2ccc(O)c3cccnc23)cc1`, the inhibition is -4.48% (inactive).

In the case of `Cc1nn(-c2ccccc2)c(C)c1/C=C/C(=O)OCC(=O)Nc1ncc(Cl)cc1Cl`, the inhibition is -0.68% (inactive).

`CCc1ccc2[nH]c(C)c(CN3CCCCCC3)c(=O)c2c1`: the inhibition was 6.48% (inactive).

In the case of `Cc1ccc(NC(=O)CSc2nnc(-c3ccco3)o2)cc1`, the inhibition was 5.76% (inactive).

For the molecule `Cc1cc(NC(=O)CSc2nnc(-c3ccccc3)o2)no1`, the inhibition is 14% (inactive).

Take `Nc1ccc(-c2ccccc2)cc1`: the inhibition is -0.13% (inactive).

With `O=C(O)c1ccc(N(c2ccccc2)c2ccccc2)cc1`, the inhibition was -2.79% (inactive).

For `Cc1ccc(C(=O)Nc2ccc(N3CCN(C(=O)c4ccco4)CC3)cc2)cc1`, the inhibition is -1.89% (inactive).

Turning to `S=C1NC2(CCCCC2)N=C1c1ccccc1`, the inhibition is -4.42% (inactive).

Take `S=C1NC2(CCCCCC2)N=C1c1ccccc1`: the inhibition is 6.12% (inactive).

On to `CC(=O)Nc1nonc1-c1nc2ccccc2n1CC1CC1`, for which the inhibition is 6.72% (inactive).

With `O=C(CSc1nnc(SCc2ccc(Cl)cc2)s1)N/N=C/c1ccc(C(=O)O)cc1`, the inhibition is -0.08% (inactive).

`CC1CCN(S(=O)(=O)c2ccc3c(c2)N(CC(=O)N(C)Cc2ccco2)C(=O)CO3)CC1`: the inhibition is 3.45% (inactive).

With `CCOc1cccc(-c2nn(-c3ccccc3)cc2/C=C(/C#N)C(=O)NCCCn2ccnc2)c1`, the inhibition was 6.31% (inactive).

As for `CCCOc1cccc(-c2nn(-c3ccccc3)cc2/C=C(\C#N)C(=O)NCCCn2ccnc2)c1`, the inhibition is 1.02% (inactive).

In the case of `N#C/C(=C/c1cn(-c2ccccc2)nc1-c1cccc(OCc2ccccc2)c1)C(=O)NCCCn1ccnc1`, the inhibition is -3.98% (inactive).

As for `O=C(NCCCn1ccnc1)c1cn(-c2ccccc2)nc1-c1ccc(F)cc1`, the inhibition is 6.07% (inactive).

Turning to `CC(C)C(=O)Nc1cccc(C(=O)Nc2cc([N+](=O)[O-])ccc2F)c1`, the inhibition was -8.76% (inactive).

Regarding `COc1ccc(C(=O)O/N=C(\N)c2ccc(Cl)cc2)cc1`, the inhibition was 2.64% (inactive).

Turning to `CN1CCCN(C(=O)CNC(=O)c2ccccc2F)CC1`, the inhibition is -1.28% (inactive).

`Cc1c(C(C)(C)C)sc(=NC(=O)c2ccccc2O)n1C`: the inhibition is -24.8% (inactive).

In the case of `CC(=O)N=Nc1[nH]c(N)c2ccccc12`, the inhibition is -6.73% (inactive).

Take `Nc1[nH]c(N=NC(=O)c2ccc(F)cc2)c2ccccc12`: the inhibition is 12.2% (inactive).

Regarding `Nc1[nH]c(N=NC(=O)c2ccccc2)c2ccccc12`, the inhibition is 19% (inactive).

As for `Nc1[nH]c(N=NC(=O)c2ccc(Cl)cc2)c2ccccc12`, the inhibition was 10.9% (inactive).

`Cc1ccc(N2CC(C(=O)Nc3nc4ccc(S(C)(=O)=O)cc4s3)CC2=O)cc1` (configuration not stated): the inhibition was -4% (inactive).

`COc1cc(C(=O)NCc2ccccc2)ccc1OC(F)F`: the inhibition is 2.29% (inactive).

Take `O=C1C=C(Nc2ccccc2)c2ccccc2C1=O`: the inhibition is -0.21% (inactive).

In the case of `Cc1ccc(NC2=C/C(=N/S(=O)(=O)c3cccs3)c3ccccc3C2=O)cc1`, the inhibition was 2.95% (inactive).

Regarding `Cc1ccc(NC2=C/C(=N/S(=O)(=O)c3cccs3)c3ccccc3C2=O)cc1C`, the inhibition was -0.69% (inactive).

Consider `Cc1cccc(NC2=C/C(=N/S(=O)(=O)c3cccs3)c3ccccc3C2=O)c1`, for which the inhibition is 22.8% (inactive).

For the molecule `O=S(=O)(/N=C(/Nc1ccccc1)c1ccccc1)c1cccs1`, the inhibition was -0.58% (inactive).

As to `Cc1ccc(S(=O)(=O)/N=C2\C=C(NS(=O)(=O)c3ccccc3)C(=O)c3ccccc32)c(C)c1`, the inhibition was 10.6% (inactive).

As to `O=C1C=C(Nc2ccc(O)cc2)C(=O)c2ccccc21`, the inhibition was 24.1% (inactive).

In the case of `Cc1ccc(NC2=CC(=O)C(=O)c3ccccc32)c(C)c1`, the inhibition is -11% (inactive).

With `O=C(C1CC(=O)N(c2ccc(F)cc2)C1)N1CCC(c2nc3ccccc3[nH]2)CC1` (configuration not stated), the inhibition was -1.46% (inactive).

Regarding `COc1ccc(-c2cc(C(=O)Nc3ccc(F)cc3F)no2)cc1`, the inhibition was -13.1% (inactive).

Consider `CC(C)n1nnnc1SCC(=O)NNC(=O)C1CCCCC1`, for which the inhibition was -0.25% (inactive).

On to `COC(=O)[C@@H]1C[C@@]2(O)[C@@H](O)[C@@H](O)[C@@H](O)C[C@H]2N1CC1CCCCC1`, for which the inhibition is -4.19% (inactive).

`CCCCn1c(N)c(N(C(=O)CSc2nnnn2-c2ccccc2C)C2CCCC2)c(=O)[nH]c1=O`: the inhibition is -10.4% (inactive).

For the molecule `CC1CC(C)CN(C(=O)COc2ccc([N+](=O)[O-])cc2Cl)C1` (configuration not stated), the inhibition is 0.5% (inactive).

For `CSCCC(NC(=O)c1ccccc1)C(=O)OCC(=O)Nc1ccc(C)c(Cl)c1` (configuration not stated), the inhibition was 0.6% (inactive).

For the molecule `COc1ccc(OCc2nnc(SCC(N)=O)n2-c2ccccc2OC)cc1`, the inhibition is -0.95% (inactive).
